Assay outcomes (PubChem)
CHX counter: affects cycloheximide protein synthesis inhibition readout, counter-screen. max response, %. cell reporter, cycloheximide protein synthesis inhibition counterscreen. 12% of 300,000 active; in the data active = max response mostly above about 13%, no sharp cut-off; inactive = mostly below about 14%; note: read at 38.3 µM for the half of the compounds with a filed dose
NS1 function inh: inhibitors of influenza NS1 protein function | Potency, µM (top dose mostly 46.1 µM) | 0.4% of 270,000 active; note: actives are rising curves; nearly all actives have a fitted effect of over 50% in size
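Read-out: OD600 growth recovery of NS1-expressing budding yeast. Cells grown overnight at 30C in -URA glucose medium, washed, resuspended and diluted 1:100 in 2% galactose assay medium, pH 6.0. Same strain lacking NS1 served as positive control.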
Pf growth 96h: P. falciparum growth inhibition at 96 hour, primary screen for plastid delayed-death inhibitors; P. falciparum luciferase reporter growth, 96 h; Potency, µM (top dose mostly 28.7 µM), actives largely listed as inhibitors; 6.9% of 320,000 active; AID 504834; active = well fitted inhibition curve with a large enough effect; inconclusive = small, poorly fitted or top-dose-only effect, or another doubt; inactive = no such curve, though single readings can be large or run the other way
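P. falciparum expressing integrated firefly luciferase grown in erythrocytes (2% hematocrit, 0.05% parasitemia final) with compounds for 96 hours at 37 C, 5% CO2. Growth inhibition read as loss of luminescence after adding luciferase detection reagent.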
Pf growth 48h: P. falciparum growth inhibition at 48 hours (one generation) | P. falciparum luciferase growth in erythrocytes, 48 h | Potency, µM (highest dose often 28.7 µM), actives largely listed as inhibitors | 5.9% of 310,000 active | AID 504832; active = well fitted inhibition curve with a large enough effect; inconclusive = small, poorly fitted or top-dose-only effect, or another doubt; inactive = no such curve, though single readings can be large or run the other way
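Luciferase-expressing parasites in RBCs, 2% Hct / 0.1% parasitemia final; RPMI 1640 + 0.5% Albumax; 37 C, 5% CO2, one generation; luminescence read-out, lower signal = inhibition.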
Shiga inhibitor: Shiga toxin inhibition; Vero cells, Shiga toxin protein synthesis inhibition reporter; inhibition, % at 38.7 µM; 9.2% of 290,000 active; in the data active = inhibition mostly above about 28%, no sharp cut-off; inactive = mostly below about 43%
SARS PLP yeast: inhibitors of SARS-CoV papain-like protease in yeast; Potency, µM (highest dose often 32.9 µM), most hits filed as activators; S. cerevisiae expressing SARS-CoV PLpro, growth rescue; AID 485353; 0.19% of 330,000 active; note: nearly all actives have a fitted effect of over 55% in size
Each line names hits and unclear results; the compound was inactive in the other large screens. In the library only some 21% were active in any assay of this set; here they are far more common. Unless noted, calls come from the whole dose curve.

COC(=O)CSc1nc2ccc(C)cc2cc1C#N	CHX counter 36, Shiga inhibitor 149 (no result: NS1 function inh)
CCOc1ccc(CCNC(=O)COC(=O)C2=NNC(=O)CC2)cc1OCC	Pf growth 96h inconclusive, Pf growth 48h inconclusive (no result: CHX counter, NS1 function inh, Shiga inhibitor)
Nc1ccc(C(=O)OCc2nc3ccccc3[nH]2)cc1	Pf growth 96h inconclusive
NCC[C@H](NC(=O)[C@@H](N)CCCN=C(N)N[N+](=O)[O-])C(N)=O	none (no result: NS1 function inh, Pf growth 96h, Pf growth 48h, SARS PLP yeast)
Clc1ccc(/C=N/c2c(-c3ccc(Cl)cc3)nc3n2CCS3)cc1	NS1 function inh inconclusive, Pf growth 96h inconclusive
Cc1nnc(SCc2nnc(-c3ccccc3Br)o2)s1	CHX counter 23.8, Pf growth 96h inconclusive (no result: NS1 function inh)
Cc1ccc(-c2nc(CS(=O)CC(=O)N3CCN(c4ccc(F)cc4)CC3)c(C)o2)cc1 (stereo not drawn)	Pf growth 96h inconclusive
Cn1c(SCC(=O)NCC2CCCO2)ncc(C(=O)Nc2ccccc2)c1=O (stereo not drawn)	Pf growth 96h inconclusive (no result: CHX counter, NS1 function inh, Shiga inhibitor)
CC(C)(C)C(=O)NC1(C(F)(F)F)NC(=O)N(c2ccc(F)cc2)C1=O (stereo not drawn)	Pf growth 96h 11.7µM
O=C(Nc1ccc(F)cc1F)c1c(C(F)(F)F)ccnc1Oc1cccc(C(F)(F)F)c1	Pf growth 96h 10µM, Pf growth 48h 15µM
Cc1ccnc(NS(=O)(=O)c2ccc(-n3cccn3)cc2)c1	Pf growth 96h 10µM
CC12CCC(=O)N1C(C(=O)Nc1nc(-c3ccccc3Cl)cs1)CS2 (stereo not drawn)	Pf growth 96h inconclusive, Pf growth 48h inconclusive (no result: CHX counter, NS1 function inh, Shiga inhibitor)
Cc1ccccc1C(OCC(O)CN1CCC(C(N)=O)CC1)c1ccccc1 (stereo not drawn)	none
COc1cc2nc(C3CCC3)n(NC(=O)c3ccco3)c(=O)c2cc1OC	Pf growth 96h inconclusive, Pf growth 48h inconclusive
CN(CC(O)COCc1ccccc1F)C1CCCCC1 (stereo not drawn)	none
CC(=O)Nc1cccc(OCCCNC(=O)c2ccc(C(C)(C)C)cc2)c1	CHX counter 25.3, Pf growth 96h inconclusive, Shiga inhibitor 44.6
COc1ccc(-c2sc3ccc(N4CCOCC4)cc3c2C#Cc2ccsc2)cc1	none (no result: CHX counter, NS1 function inh, Pf growth 96h, Pf growth 48h, Shiga inhibitor)
NC(=S)Nc1cccc2[nH]ccc12	none (no result: NS1 function inh)
Cc1c(Cl)cccc1NC(=S)N1CCC(C(N)=O)(N2CCCCC2)CC1	Pf growth 96h inconclusive
Cc1ccc(Cn2ncc3c(N4CCN(c5ccc(C)cc5)CC4)ncnc32)cc1	Pf growth 48h inconclusive, SARS PLP yeast inconclusive
CCO[C@@H]1OC(C(=O)N2CCCCCCC2)=C[C@H](C2CCCCC2)[C@H]1CCCO	Pf growth 96h inconclusive, Pf growth 48h 10µM
Cc1snc(SCc2ccc(Cl)cc2)c1C#N	CHX counter 11
CC(C)NC(=O)c1cc2c(s1)CCCC2	CHX counter 18, Shiga inhibitor 44
NC(=O)c1ccccc1NS(=O)(=O)c1cccs1	none
N/C(=N\OC(=O)CC1CCCCC1)c1ccc([N+](=O)[O-])cc1	CHX counter 18.4
CNCc1nc2ccccc2[nH]1	Pf growth 96h inconclusive
COCCN1CCN(C(=O)c2cc(COc3ccc(Cl)cc3OC)on2)CC1	CHX counter 58, Shiga inhibitor 94
Cc1cc(=O)[nH]c(NN=C2CCC(C(C)(C)C)CC2)n1 (stereo not drawn)	Pf growth 96h inconclusive, Pf growth 48h inconclusive
C/C(N)=C(/C#N)C(=O)CSc1nnc(Nc2cccc(C)c2C)s1	CHX counter 21.9, Pf growth 48h inconclusive, Shiga inhibitor 39.9
COc1cccc(/C=N/NC(=O)c2ccc(N3CCCC3=O)cc2)c1	Pf growth 48h inconclusive
Cc1ccccc1OCCCC(=O)Nc1nncs1	none
CNc1nc(N)c(C(=O)Nc2cc(C)on2)s1	CHX counter 30, Shiga inhibitor 88 (no result: NS1 function inh)
Cc1cccn2c(=O)c(/C=C3\SC(=S)NC3=O)c(NCCCN3CCOCC3)nc12	Pf growth 96h inconclusive, Pf growth 48h 13µM
Cc1ccc(-n2c(SCC(=O)NCc3ccco3)nc3c([nH]c4ccccc43)c2=O)cc1	Pf growth 96h inconclusive, Pf growth 48h inconclusive
COc1ccc(OCC(O)CNCCOc2ccccc2OC)c(C(C)(C)C)c1 (stereo not drawn)	Pf growth 96h 3.7µM, Pf growth 48h 4.65µM
Cc1ccccc1NC(=O)Cc1nc(COC(=O)CSc2ccccc2)cs1	SARS PLP yeast inconclusive
Cc1ccc(NC(=O)CCc2ccc(C)o2)cc1	CHX counter 16 (no result: Shiga inhibitor)
Cc1cc(NC(=O)c2noc3c2CCCC3)nn1Cc1ccc(Cl)cc1	none
COc1ccc(CN(C(C)=O)c2ccccc2C(=O)O)cc1	none
O=C(NC(=S)Nc1ccc(NC(=O)c2cccs2)cc1)c1ccco1	Pf growth 96h inconclusive, Pf growth 48h 1.7µM
CCOc1ccccc1NC(=S)NC1CC2CCC1C2 (stereo not drawn)	Pf growth 96h 5.2µM, Pf growth 48h inconclusive
O=C(CN(C(=O)C1CSC(=O)C1)c1cccc(F)c1)NCc1ccc2c(c1)OCO2 (stereo not drawn)	Pf growth 96h inconclusive
NC(=O)C1CCCN(C(=S)Nc2cccc3ccccc23)C1 (stereo not drawn)	Pf growth 96h 13.1µM
Brc1ccc(Sc2cnc3ccccc3n2)cc1	CHX counter 33, Shiga inhibitor 76 (no result: SARS PLP yeast)
c1ccn(-c2ccc(-c3ccn[nH]3)cc2)c1	CHX counter 37, Shiga inhibitor 91 (no result: NS1 function inh)
Cc1cc(CN2CCN(CC(=O)Nc3cc(C(F)(F)F)ccc3-n3cncn3)CC2)no1	Pf growth 96h 4.1µM, Pf growth 48h 10µM (no result: CHX counter, NS1 function inh, Shiga inhibitor)
CN(C(=O)c1ccco1)c1nc(-c2ccc(Cl)cc2)cs1	CHX counter 25, Pf growth 96h 6.6µM
CC1Cc2cc(C(=O)O)ccc2O1 (stereo not drawn)	none
O=C(c1cccc(Oc2ccccc2)c1)N1CCOCC1	Pf growth 48h inconclusive
O=C(C1=C[C@H](c2ccccc2)C[C@H](OCc2ccc(CO)cc2)O1)N1CCN(Cc2ccccc2)CC1	Pf growth 96h inconclusive, Pf growth 48h inconclusive
CCOC(=O)CSc1nc2cc(C(=O)NCc3ccco3)ccc2c(=O)n1-c1ccc(F)cc1	NS1 function inh inconclusive, Pf growth 96h inconclusive
O=C(Nc1nc2ccccc2[nH]1)c1cc2ccccc2o1	CHX counter 35, Shiga inhibitor 54
CC(=O)c1cccc(NC(=O)c2ccc(Br)o2)c1	CHX counter 24, Shiga inhibitor 63
COc1ccc(OC(=O)c2cnn(-c3ccccc3)c2C)cc1	CHX counter 45, Shiga inhibitor 133 (no result: Pf growth 96h)
CCOC(=O)Cc1nnc(Nc2ccc(C)cc2C)c2ccccc12	Pf growth 96h 4.65µM
Clc1ccc(CNCc2cccs2)cc1Cl	Pf growth 96h inconclusive
CC(c1ccccc1)n1c(-c2cccs2)nc2c(c(=O)c3ccccc3n2C)c1=O (stereo not drawn)	Pf growth 48h 9.3µM
CCN(CC(=O)Nc1ccc(S(=O)(=O)N2CCOCC2)cc1)Cc1ccccc1	Pf growth 96h inconclusive, Pf growth 48h inconclusive (no result: CHX counter, NS1 function inh, Shiga inhibitor)
O=C(c1cccs1)N1CCN(c2ccc(Cl)cc2)CC1	CHX counter 22
CCN(CC)S(=O)(=O)c1ccc2[nH]c(=O)cc(C(=O)NCc3ccccc3)c2c1	none
CCN(CC)c1ccc(S(=O)(=O)N(CC)CC)cc1NC(=O)c1cccnc1	Pf growth 96h inconclusive, Pf growth 48h inconclusive (no result: NS1 function inh)
CCN(C(=O)CSc1ncccc1C(=O)O)C1CCCCC1	none (no result: NS1 function inh)
